Screening data (PubChem)
PHOSPHO1 block – blocks human PHOSPHO1 phosphatase activity; Q8TCT1; recombinant PHOSPHO1, absorbance phosphatase assay; inhibition, % at 13.3 µM; actives 1.1% (n = 290,000); in the data active = inhibition above about 60%
Target sequence (Q8TCT1 whole entry, looked up): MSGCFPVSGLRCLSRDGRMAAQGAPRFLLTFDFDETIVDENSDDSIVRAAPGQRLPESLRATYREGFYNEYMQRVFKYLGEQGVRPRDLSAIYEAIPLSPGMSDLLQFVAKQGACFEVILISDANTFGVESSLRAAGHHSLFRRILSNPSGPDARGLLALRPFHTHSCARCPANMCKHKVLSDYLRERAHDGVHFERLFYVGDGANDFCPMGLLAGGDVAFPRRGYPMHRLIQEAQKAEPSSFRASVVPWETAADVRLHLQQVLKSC
M18AAP inhibitor – PfM18AAP enzyme inhibition; recombinant PfM18AAP, H-Glu-NHMec fluorogenic cleavage; inhibition, % at 7.35 µM; actives 1.2% (n = 290,000);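 active = inhibition above the campaign mean inhibition over all tested compounds plus 3 SD, cut at about 28% in these data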
Cardio protect – protects H9c2 cardiomyocytes from peroxide injury | H2O2 injury protection, ATPLite, 2 h | protection from H2O2 cell death, % at 20 µM | actives 0.63% (n = 360,000);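 active = compounds giving at least 50% protection of heart cells from peroxide-induced death in the single-dose screen, raw or plate-pattern-corrected value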
PfGluPho inh – PfG6PD (Plasmodium falciparum) enzyme inhibition | PfGluPho enzyme, NADPH resazurin-diaphorase fluorescence | actives 0.78% (n = 350,000) | inhibition, % at 20 µM;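 active = inhibition reaching at least a set limit at 20 µM in the primary screen, cut at about 59% in these data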
ALR inh – blocks human ALR sulfhydryl oxidase activity; inhibition, % (concentration not given with the values); purified ALR, DTT oxidation, H2O2 HRP-luminol luminescence; actives 3.8% (n = 290,000);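 active = mean replicate inhibition above about 79%, with every replicate also reaching it, limit read from the data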
Target sequence (P55789 whole entry, looked up): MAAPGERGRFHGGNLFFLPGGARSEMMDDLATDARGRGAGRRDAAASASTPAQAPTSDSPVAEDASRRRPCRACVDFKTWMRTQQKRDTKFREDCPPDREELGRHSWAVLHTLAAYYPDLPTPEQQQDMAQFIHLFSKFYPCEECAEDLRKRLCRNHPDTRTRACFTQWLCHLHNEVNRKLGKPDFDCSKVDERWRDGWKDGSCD
Each line names hits and unclear results; the compound was inactive in the other large screens. The list is not random: actives were taken first. Their share in the collection is about 5.6%.

O=C(Nc1ccc(Nc2ccccc2)cc1)C(Cl)Cl	ALR inh 92
O=c1cc(-c2cccc([N+](=O)[O-])c2)[nH][nH]1	ALR inh 82
Cc1cccnc1NC(=O)CCNC(=O)c1ccccc1Cl	none
COc1cc(/C=N/N2CCCCC2)cc(OC)c1O	ALR inh 99
Cc1ccc(-c2cn3c(n2)SCC3)cc1	ALR inh 98.5
CCn1cc(-c2ccccc2)c(C(=O)O)c1-c1ccc(OC)cc1	ALR inh 85 (no result: PHOSPHO1 block, M18AAP inhibitor)
C=CCn1c(CNC(=O)c2ccccc2F)nnc1SCC(=O)N1CCOCC1	none (no result: PHOSPHO1 block)
CC(=O)n1cc(/C=N/NC(=O)c2ccc([N+](=O)[O-])cc2)c2ccccc21	none
Cc1nc2ccn(Cc3ccccc3)c(=O)c2cc1C(=O)N1CCN(c2ccccc2)CC1	none
CCOc1cccc2sc(NN)nc12	PHOSPHO1 block 61 (no result: ALR inh)
COC(=O)CCC(=O)OC1(C)C(=O)C2=CN(CC(C)C)C(c3ccc(OC)cc3)=CC2=C(Br)C1=O (configuration not stated)	none (no result: M18AAP inhibitor, Cardio protect, PfGluPho inh)
CCOc1ccc(NCc2cc3c(C(C)(C)C)nn(-c4ccccc4)c3[nH]c2=O)cc1	Cardio protect 58
Cc1ccc2c([N+](=O)[O-])c(C)ccc2n1	PHOSPHO1 block 65 (no result: ALR inh)
COc1ccccc1N1CCN(CC(=O)N2N=CCC2c2ccccc2)CC1 (configuration not stated)	none
CC(c1n[nH]c(=S)n1-c1ccc(F)cc1)N1CCCCC1 (configuration not stated)	ALR inh 91
CCOC(=O)C1=C(c2ccccc2)NC(=O)NC1c1ccc(O)c(OCC)c1 (configuration not stated)	none
CC1(C(=O)Nc2ccc(F)c(Cl)c2)Cc2c(-c3ccccc3)ccnc2O1 (configuration not stated)	none (no result: PHOSPHO1 block, M18AAP inhibitor, PfGluPho inh, ALR inh)
COC(=O)N1C(=O)[C@](c2ccccc2)(C2CCCCC2)N1C(=O)OC	Cardio protect 56
FC(F)(F)c1cc(Cl)c2nc(-c3ccccc3)cn2c1	none
COc1ccccc1NC(=O)C1CCCN(c2cnccn2)C1 (configuration not stated)	none
CC(=O)N1CCc2cc(S(=O)(=O)NCCC(=O)Nc3cccc(C)c3)ccc21	none
O=C1S/C(=C/c2ccc(N3CCOCC3)o2)C(=O)N1Cc1c(F)cccc1Cl	PHOSPHO1 block 68.6
O=C(Cc1ccccc1)NC(C(=O)O)C(O)c1ccc([N+](=O)[O-])cc1 (configuration not stated)	none
CCOC(=O)c1nn(-c2ccccc2)c(=O)cc1OCC(=O)Nc1ccccc1OCC	none (no result: PHOSPHO1 block, M18AAP inhibitor)
CCc1ccc(CNC(=O)CCn2ccc3cc(S(=O)(=O)N4CCCC4)ccc32)cc1	none
Cc1cc(-n2c(C)cc(C(=O)CSc3nnc4sc5ccccc5n34)c2C)no1	none
CC(=O)N1CCN=C1SCc1cccc(C(F)(F)F)c1	ALR inh 98.7
O=C(CSc1ncn[nH]1)Nc1ccc(S(=O)(=O)Nc2ncccn2)cc1	M18AAP inhibitor 30
CC(=O)C1=C(O)C(CSCc2ccccc2)N(C)C1=O (configuration not stated)	none (no result: PHOSPHO1 block, M18AAP inhibitor, ALR inh)
Cc1cc(C(=O)Nc2ncn[nH]2)ccc1[N+](=O)[O-]	M18AAP inhibitor 30
CC(=NNC(=O)C(C)SC(C)C(=O)NN=C(C)c1cccnc1)c1cccnc1 (configuration not stated)	none (no result: PHOSPHO1 block, M18AAP inhibitor, ALR inh)
COCCCn1c(-c2ccc(Cl)cc2)n[nH]c1=S	PHOSPHO1 block 97.6, ALR inh 94.8
CCC(C)C(NC(=O)CCC(=O)OCC(=O)[C@@]1(O)CCC2[C@@H]3CCC4=CC(=O)C=C[C@]4(C)C3[C@@H](O)C[C@@]21C)C(=O)O (some centres not stated)	none
O=C(c1[nH]c(C(F)(F)F)nc1-c1ccccc1)N1CCN(C(=O)C2CCCO2)CC1 (configuration not stated)	none (no result: PHOSPHO1 block, M18AAP inhibitor, PfGluPho inh, ALR inh)
CCOC(=O)Cc1c(C)nc2cc(-c3ccc(Cl)cc3)[nH]n2c1=O	none
COc1ccc2[nH]c3c(=O)n(CCCCC(=O)NCCN4CCCC4)c(=S)[nH]c3c2c1	PHOSPHO1 block 102.0, ALR inh inconclusive
CCN(CC)c1ccc(NC(=O)C2=CCN(S(=O)(=O)c3ccc(F)cc3)CC2)c(C)c1	ALR inh 86.7
COc1ccc(CC(=O)Nc2nc(OCCN3CCCC3=O)cnc2-c2cccc(C(F)(F)F)c2)cc1	none (no result: PHOSPHO1 block, M18AAP inhibitor, PfGluPho inh, ALR inh)
COc1cc(NC(=O)Cn2cnc3c(nc4n3CCCCC4)c2=O)cc(OC)c1OC	PHOSPHO1 block 75
COc1ccc(CCNS(=O)(=O)c2ccc(-c3ccc(=O)[nH]n3)o2)cc1OC	none
CCCCCCNC(=O)N[C@@H](C(=O)NCCC[C@H]1CN2C(=NC[C@@H]2Cc2ccccc2)N1CCc1cccc(OC)c1)C(C)C	PfGluPho inh 64 (no result: M18AAP inhibitor, Cardio protect)
O=C(NC1CCCCC1)c1ccc2c(c1)OCO2	none (no result: ALR inh)
O=C1CC(=O)N(c2ccccc2)N1c1ccccc1	ALR inh 97
Cc1ccc(N(CC(=O)NC(C)(C)C)C(=O)CCC(=O)Nc2ccccn2)cc1	none (no result: PHOSPHO1 block, M18AAP inhibitor, ALR inh)
CCN(CC)C(=N)/C(C#N)=N/Nc1ccccc1	ALR inh 86.5
CN1C(=O)CC(N2CCN(c3ccccc3)CC2)C1=O (configuration not stated)	ALR inh 94 (no result: PHOSPHO1 block)
CC1=C(C)CC(C(=O)NC2CCN(C(C)C)CC2)C(C(=O)O)C1 (configuration not stated)	none
COc1ccc(N2CSC3=C(C#N)C(c4cc(OC)ccc4OC)CC(=O)N3C2)c(OC)c1 (configuration not stated)	PHOSPHO1 block 94, PfGluPho inh 113
C=CC(=O)Nc1cccc(Oc2ccnc(Nc3ccc(N4CCN(C)CC4)cc3)n2)c1	none (no result: PHOSPHO1 block, M18AAP inhibitor, ALR inh)
CC[C@@]1(c2cccc(C)c2)C(=O)N(C(=O)OC)N1C(=O)OC	ALR inh 83
COc1ccc(NC(=O)c2cc(S(=O)(=O)N3CCCC3)ccc2C)cn1	none (no result: PHOSPHO1 block, M18AAP inhibitor)
CCCC1CCc2c(sc(N)c2C(N)=O)C1 (configuration not stated)	PHOSPHO1 block 95 (no result: ALR inh)
CCOC(=O)N(C)c1c(CC)nc2c(OCc3ccc(Cl)cc3Cl)cccn12	none (no result: PHOSPHO1 block, M18AAP inhibitor, PfGluPho inh, ALR inh)
COc1ccccc1/C=C/C=N/n1c(-c2ccco2)n[nH]c1=S	PHOSPHO1 block 85.0
CC(C)CCCCCCCCCCCCC(=O)NCC(=O)NC1C(C)OC(Nc2ncnc3nc[nH]c23)C(O)C1O (configuration not stated)	none (no result: PHOSPHO1 block, M18AAP inhibitor, ALR inh)
O=S(=O)(NCCN1CCCC1)c1cccc2cccnc12	none
O=C(NC(Cc1ccccc1)c1nc2ccccc2[nH]1)C1CC(=O)N(c2ccc3c(c2)OCCO3)C1 (configuration not stated)	PHOSPHO1 block 95.8 (no result: ALR inh)
CN(C1CCCCC1)S(=O)(=O)c1cc2c(cc1Cl)NC(=O)CO2	none
CCN(CC(=O)Nc1ccc(NC(C)=O)cc1)C(=O)C1COc2ccccc2O1 (configuration not stated)	none
O=NN(C(=O)NCc1cccnc1)C1CCCCC1	none (no result: PHOSPHO1 block, M18AAP inhibitor, PfGluPho inh, ALR inh)
C1=C(c2ccco2)N2CCN=C2S1	ALR inh 80
CN(CCCC1CCCC1)C(=O)CC1C(=O)NCCN1Cc1ccc(F)cc1 (configuration not stated)	none
CCOC(=O)c1[nH]c2ccc(OC)cc2c1NC(=O)c1ccc2c(c1)OCO2	none
N#CCCN(C(=O)COC(=O)CCc1c[nH]c2ccccc12)c1ccc(F)cc1	none (no result: PHOSPHO1 block, M18AAP inhibitor, ALR inh)
Cc1cc(C)n(CCC(=O)N/N=C/c2ccc(O)cc2)n1	ALR inh 99
CN(C)S(=O)(=O)c1cccc(NC(=S)Nc2ccc(Cl)cc2Cl)c1	ALR inh 99
COc1ccccc1CCN=C(N)NS(=O)(=O)c1ccccc1F	PHOSPHO1 block 66
CC(C)(C)OC(=O)C[C@@H]1C/C=C\C[C@H](CC(=O)N(CCO)Cc2ccccc2)C(=O)N[C@@H](Cc2c[nH]c3ccccc23)COC1=O	none (no result: PHOSPHO1 block, M18AAP inhibitor)
O=C(CCc1nc2ccccc2c(=O)[nH]1)OCc1ccc(-c2ccccc2)cc1	none
